# Giardia FBPA inh = qHTS Assay for Inhibitors of Fructose-1,6-bisphosphate Aldolase from Giardia Lamblia | A8B2U2 | purified Giardia FBPA | Potency, µM (series often up to 59.6 µM), inactives show top-dose activity, negative = inhibition, actives largely listed as inhibitors | 290,000 compounds, 0.71% hits | AID 2451, 2010; also: potency is read from the fitted curve at half-maximal effect; % is scaled to controls: 0 for no effect and ±100 for the full control effect; nearly all actives have a fitted effect of over 55% in size
# Target sequence (A8B2U2 whole entry, looked up): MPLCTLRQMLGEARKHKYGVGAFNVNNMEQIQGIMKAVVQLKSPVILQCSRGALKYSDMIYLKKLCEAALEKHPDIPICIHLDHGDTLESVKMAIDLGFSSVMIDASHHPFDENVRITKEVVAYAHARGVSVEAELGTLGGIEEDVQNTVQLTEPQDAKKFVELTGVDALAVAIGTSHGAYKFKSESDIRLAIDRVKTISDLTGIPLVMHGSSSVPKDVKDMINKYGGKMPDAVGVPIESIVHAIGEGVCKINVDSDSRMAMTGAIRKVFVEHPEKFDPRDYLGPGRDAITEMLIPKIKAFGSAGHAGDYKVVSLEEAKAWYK
#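 Giardia FBPA (40 nM reagent) was preincubated 10 min at RT with compound (up to 57.5 uM final), then substrate plus GAPDH/TPI/NAD/arsenate coupling system with diaphorase/resazurin was added; resorufin fluorescence (525/598 nm) was read after 20 min.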
# CHX counter = Cycloheximide Counterscreen for Small Molecule Inhibitors of Shiga Toxin; cell reporter, cycloheximide protein synthesis inhibition counterscreen; 300,000 compounds, 12% hits; max response, %; in the data active = max response mostly above about 13%, no sharp cut-off; inactive = mostly below about 14%; also: read at 38.3 µM for the half of the compounds with a filed dose; 0% is about no effect
# LmPK inhibitor = qHTS Assay for Inhibitors of Leishmania Mexicana Pyruvate Kinase (LmPK). Q27686. purified LmPK, Kinase-Glo ATP luminescence, 1 h. Potency, µM (highest dose often 57.5 µM), for inactives: at the top dose activity change, negative = inhibition, usual class: inhibitors. 290,000 compounds, 0.37% hits; also: potency is read from the fitted curve at half-maximal effect; % is scaled to controls: 0 for no effect and ±100 for the full control effect
#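 Screened at intermediate enzyme activity to detect both inhibitors and activators: LmPK at 0.1 nM, with a 0.5 nM enzyme column as activation reference. PEP 0.5 mM, ADP 0.1 mM; ATP detected by luminescence after 1 h.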
# Sm TGR block = qHTS Assay for the Inhibitors of Schistosoma Mansoni Peroxiredoxins | Potency, µM (doses to about 114 µM), for the others: top-dose activity change, negative = inhibition, usual class: inhibitors | AID 485364, 2010 | purified TGR, DTNB reduction, TNB absorbance 405 nm | 360,000 compounds, 3% hits; also: potency is read from the fitted curve at half-maximal effect; % is scaled to controls: 0 for no effect and ±100 for the full control effect; nearly all actives have a fitted effect of over 60% in size
#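 First, TGR (20 nM dispensed) and NADPH were mixed with compound. Second, a 15 min room-temperature incubation followed. Third, further NADPH and then DTNB were added to start the reaction. Finally, TNB absorbance was monitored kinetically.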
# Tb PYK inh = qHTS of Trypanosoma Brucei Inhibitors; pyruvate kinase (Trypanosoma brucei), Q57TT1; TbPYK enzyme, Kinase-Glo Plus ATP luminescence, 45 min; Potency, µM (top dose mostly 76.8 µM), for the others: top-dose activity, negative = inhibition, most hits filed as inhibitors; 410,000 compounds, 0.12% hits; AID 624173, 2012; also: potency is read from the fitted curve at half-maximal effect; % is scaled to controls: 0 for no effect and ±100 for the full control effect; nearly all actives have a fitted effect of over 50% in size
#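 Quantitative HTS: titrated library compounds versus trypanosomal pyruvate kinase in TEA buffer (pH 7.2) containing KCl, MgCl2, BSA and Tween-20. Reactions were initiated with ADP, 130 uM final. Kinase-Glo Plus luminescence was read after 45 min at RT.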
# Shiga inhibitor = A qHTS for Small Molecule Inhibitors of Shiga Toxin; Vero cells, Shiga toxin protein synthesis inhibition reporter; inhibition, % at 38.7 µM; AID 2315, 2010; 290,000 compounds, 9.2% hits; in the data active = inhibition mostly above about 28%, no sharp cut-off; inactive = mostly below about 43%; also: 0% is about no effect
# The depositor's hits bear a star; ? = inconclusive; / = not tested or not shown; [ ] = another dose, or the depositor's remark. Only a selection was taken, and hits are over-represented in it overall. Unless noted, calls follow the shape of the dose curve; as a rule, active = well fitted curve in the direction sought with a large enough effect; inconclusive = small, poorly fitted or top-dose-only effect, or another doubt; inactive = no such curve, though single readings can be large; an effect the other way counts as inactive or inconclusive.
SMILES,Giardia FBPA inh,CHX counter,LmPK inhibitor,Sm TGR block,Tb PYK inh,Shiga inhibitor
COC(=O)C/C=C1\c2ccccc2[C@H](OC)[C@H]1C,1%[12.9 µM],/,/,/,/,/
COc1ccc(CC2(c3ccccc3)NC(=O)NC2=O)cc1 (stereo not drawn),/,/,/,/,-1%,/
COc1ccc2c(c1)C(=O)CC(c1ccccc1F)O2 (stereo not drawn),-4%,13*,1%,5%,-4%,36*
COc1ccc2cc(CCNC(=O)c3ccc(Br)o3)c(=O)[nH]c2c1,7%,8,-1%,?,-2%,3
COC(=O)Nc1nnc(-c2ccc(OC)cc2)s1,5%,30*,?,7%,1%,101*
O=S(=O)(c1ccccc1)c1nc(-c2cccs2)oc1NCC1CCCO1 (stereo not drawn),-11%,-1,0%,?,1%,4
Fc1ccccc1CSc1nnc(-c2cccnc2)o1,0%,48*,-1%,-2%,6%,110*
COc1cc(/C=N/N=C(N)N)ccc1OCc1ccc(Cl)cc1,-2%,40*,0%,/,0%,76
O=C(CCC(=O)N(c1ccc(F)cc1)C(C(=O)NC1CCCC1)c1ccncc1)Nc1cccnc1 (stereo not drawn),4%,-2,0%,0%,6%,3
COC(=O)c1ccc(C(/C=C/[C@@H](C)C(=O)N(C)Cc2ccccc2)NC(=O)OCc2ccccc2)cc1 (stereo partly drawn),-2%,/,/,/,/,/
CC1=NN(C(=O)c2cccnc2)C(O)(C(F)(F)F)C1 (stereo not drawn),-2%,-1,-1%,8%,-2%,-11
CCCCC(=O)Nc1cccc(NC(=O)c2ccc3c(c2)OCO3)c1,1%,14*,-5%,2%,0%,12
Fc1cccc(/C=N/Nc2ccccn2)c1,-5%,56*,-17%,-4%,6%,81*
CN(c1ccc(C(=O)Nc2ccc(Cl)cn2)cc1)S(=O)(=O)c1ccccc1,-27%,12,-4%,12%,2%,20
O=C1CCC(=O)N1c1ccc(CSc2nc3ccccc3[nH]2)cc1,0%,27*,-2%,-8%,-6%,87*
CCOc1ccc(-c2cn3c(n2)sc2cc(C(=O)NCCCN(CC)CC)ccc23)cc1,/,/,/,0%,2%,/
Cn1c(/N=C/c2ccc3c(c2)OCO3)nc2ccccc21,-24%,-1,13µM*,7%,-15%,-3
Cc1ccccc1NC(=O)CSc1nc(-c2cccs2)nc2cc(=O)[nH]n12,/,/,/,1%,0%,/
O=C(N/N=C/c1ccc(OC2CSC2)cc1)c1ccccc1,1%,50*,-11%,32%,-4%,127*
Cc1ccc(Oc2cc(-n3nc(C)cc3C)ncn2)cc1,3%,17*,-17%,-24%,-4%,59*
Cc1nc2oc3ccc(F)cc3c(=O)c2cc1C(=O)NC(C)(C)C,0%,41*,-3%,/,3%,128*
Cc1ccc(NC(=O)C2=C(O)c3ccccc3N(C)S2(=O)=O)cc1,9%,34*,-6%,0%,0%,44
CC(C)N(Cc1ccccc1)S(=O)(=O)c1ccc(N2CCCCS2(=O)=O)cc1,/,/,/,3%,-10%,/
O=C(O)CC(O)CC(O)/C=C/c1c(C2CC2)nc2ccccc2c1-c1ccc(F)cc1 (stereo not drawn),/,/,/,/,3%,/
COc1ccc(-c2noc(CN(C)Cc3ccc(C)o3)n2)cc1,-4%,11*,0%,35µM*,3%,35*
SMILES,Giardia FBPA inh,CHX counter,LmPK inhibitor,Sm TGR block,Tb PYK inh,Shiga inhibitor
COc1ccc(O)c(/C=N/c2nc3ccccc3n2C)c1,-10%,1,-17%,-1%,-3%,-3
CN(Cc1ccc(F)cc1)Cc1nc(-c2ccccc2)no1,2%,-1,-1%,?,2%,24
CCn1c(=O)cc(OCC(=O)NCc2ccccc2Cl)c2ccccc21,/,/,/,1%,-7%,/
Cn1c(CNC(=O)CNC(=O)c2ccccc2)cc(=O)n(C)c1=O,-9%,-2,-2%,2%,5%,-3
CCc1ccc(OCC(=O)Nc2ccc(-c3nc4ncccc4o3)cc2)cc1,/,/,/,2%,2%,/
CNc1nc(C#N)nc(Nc2ccccc2)n1,4%,/,/,/,/,/
COc1c(Cl)cc(Cl)cc1/C=C/C(=O)c1ccc(NC(=O)c2cccs2)cc1,2%,30*,-2%,-7%,-3%,40*
CCN1CCN(c2ccc(S(=O)(=O)N3CCCCC3)cc2NC(=O)c2sccc2C)CC1,/,/,/,2%,-8%,/
COc1ccc(-c2noc(CCC(=O)N3CCN(c4ccc(Cl)cc4)CC3)n2)cc1,/,/,/,/,0%,/
O=C(NC1CCCC1)c1cccc(Cl)c1,-4%,7,-16%,0%,-5%,14
Cc1occc1C(=O)NNC(=S)Nc1ccccc1C(F)(F)F,0%,26*,-11%,-1%,-10%,56*
N#Cc1cccc(NC(=O)COC(=O)c2ccc[n+]([O-])c2)c1,/,/,/,/,-3%,/
CCCCNC(=O)Nc1nc2ccccc2s1,-1%,57,3%,2%,-2%,71*
CC(Cc1cccs1)NC(=O)Nc1cccc(Cl)c1 (stereo not drawn),-13%,59*,9%,-3%,-1%,69*
COc1cc(C(=O)N(CCCN(C)C)c2nc3c(OC)cccc3s2)cc(OC)c1OC,/,/,/,-9%,3%,/
COc1ccccc1/C=N/OCc1cc(C(C)=O)ccc1OC,5%,7,1%,11µM*,-8%,-1
COc1ccc(CNC(=O)c2csc(Cc3ccccc3)n2)cc1,-1%,21*,3%,8%,0%,64*
COc1ccc(CC(C(=O)Nc2cccc(F)c2)c2nn[nH]n2)c(OC)c1 (stereo not drawn),-25%,17*,4%,-3%,1%,38
COc1ccc(OCCCC(=O)Nc2cc(Cl)ccc2-n2cncn2)cc1,/,/,/,-3%,-3%,/
Cc1ccc(CCSc2ccc(C(C)C)cc2)cn1,-1%,9.2*,3%,-7%,5%,30*
COc1ccc(NC(=O)C(C)N(c2ccccc2)S(C)(=O)=O)cc1 (stereo not drawn),/,/,/,3%,-3%,/

# Compound activity: PubChem, National Center for Advancing Translational Sciences (NCATS)
